Assays:
Experiment in all cases: DAPPL (digital affinity profiling via proximity ligation, sequencing); 10 mM Tris-HCl pH 7.5, 50 mM NaCl, 1 mM DTT, 4% glycerol, room temperature, 30 min; GST-TFs on glutathione beads, 16-mer random dsDNA library, 0.1% formaldehyde crosslink after washing; high values mean tight binding
Settings in all cases: protein: recombinant; tags: N-terminal GST; dsDNA, one strand shown
[1] = target: ETV1 (Homo sapiens, UniProt P50549 1-477)
Procedure, shortened: (§1)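 After expression in yeast as GST fusions, human transcription factors were bound to glutathione beads, DNA-barcoded and mixed with a tag-only sample. The pools were incubated with 200 nmole of a 16-mer random double-stranded DNA library in Tris/NaCl/DTT/glycerol buffer (30 min, room temperature), washed and crosslinked with 0.1% formaldehyde. Proximity ligation with BsaI/T4 ligase ran for 1 h at 37 °C, before PCR amplification and sequencing on an Illumina NextSeq500. Binding signal is a hexamer's read frequency for a factor divided by its frequency for the tag-only sample.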

[2] = target: T1, ERF (Homo sapiens, UniProt P50548 1-548)
T1 sequence: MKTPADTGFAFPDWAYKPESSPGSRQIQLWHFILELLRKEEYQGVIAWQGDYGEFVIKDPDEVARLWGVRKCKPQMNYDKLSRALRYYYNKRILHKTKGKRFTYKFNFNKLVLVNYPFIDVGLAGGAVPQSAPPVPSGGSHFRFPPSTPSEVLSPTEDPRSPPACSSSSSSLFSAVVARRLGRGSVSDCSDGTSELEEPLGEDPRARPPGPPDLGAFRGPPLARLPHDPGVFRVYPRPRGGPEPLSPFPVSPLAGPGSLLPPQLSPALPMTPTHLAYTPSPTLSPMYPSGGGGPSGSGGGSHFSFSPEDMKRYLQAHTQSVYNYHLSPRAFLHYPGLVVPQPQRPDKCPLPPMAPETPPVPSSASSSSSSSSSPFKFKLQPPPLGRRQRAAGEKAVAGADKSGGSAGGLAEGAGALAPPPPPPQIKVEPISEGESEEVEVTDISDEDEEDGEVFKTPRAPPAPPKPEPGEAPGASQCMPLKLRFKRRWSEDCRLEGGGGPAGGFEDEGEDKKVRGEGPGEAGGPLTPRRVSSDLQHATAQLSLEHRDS
Procedure, shortened: as §1

[3] = target: T2, ETV3L (Homo sapiens, UniProt Q6ZN32 1-361)
T2 sequence: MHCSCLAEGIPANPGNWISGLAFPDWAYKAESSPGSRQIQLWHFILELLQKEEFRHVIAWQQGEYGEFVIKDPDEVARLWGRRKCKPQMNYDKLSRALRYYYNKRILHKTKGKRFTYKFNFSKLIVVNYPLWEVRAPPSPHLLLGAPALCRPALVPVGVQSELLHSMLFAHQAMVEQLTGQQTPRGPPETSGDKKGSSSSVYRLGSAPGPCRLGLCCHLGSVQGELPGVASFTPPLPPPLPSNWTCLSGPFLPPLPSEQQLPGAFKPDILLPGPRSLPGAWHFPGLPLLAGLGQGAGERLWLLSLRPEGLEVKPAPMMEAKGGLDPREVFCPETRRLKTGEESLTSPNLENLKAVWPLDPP
Procedure, shortened: as §1

[4] = target: T3, ETS2 (Homo sapiens, UniProt P15036 1-469)
T3 sequence: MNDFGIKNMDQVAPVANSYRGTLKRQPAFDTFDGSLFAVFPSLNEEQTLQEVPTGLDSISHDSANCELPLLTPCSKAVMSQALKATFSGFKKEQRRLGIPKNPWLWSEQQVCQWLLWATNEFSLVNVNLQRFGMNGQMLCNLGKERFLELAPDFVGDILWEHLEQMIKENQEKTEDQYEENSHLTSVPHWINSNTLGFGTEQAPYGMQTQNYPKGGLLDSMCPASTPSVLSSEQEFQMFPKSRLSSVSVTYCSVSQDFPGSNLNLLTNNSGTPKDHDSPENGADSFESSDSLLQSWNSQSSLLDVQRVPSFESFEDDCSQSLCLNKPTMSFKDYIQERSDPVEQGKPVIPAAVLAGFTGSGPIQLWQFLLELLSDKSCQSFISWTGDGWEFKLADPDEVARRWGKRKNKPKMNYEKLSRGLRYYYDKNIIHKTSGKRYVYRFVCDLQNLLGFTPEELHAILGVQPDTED
Procedure, shortened: as §1

[5] = target: T4, SPDEF (Homo sapiens, UniProt O95238 1-335)
T4 sequence: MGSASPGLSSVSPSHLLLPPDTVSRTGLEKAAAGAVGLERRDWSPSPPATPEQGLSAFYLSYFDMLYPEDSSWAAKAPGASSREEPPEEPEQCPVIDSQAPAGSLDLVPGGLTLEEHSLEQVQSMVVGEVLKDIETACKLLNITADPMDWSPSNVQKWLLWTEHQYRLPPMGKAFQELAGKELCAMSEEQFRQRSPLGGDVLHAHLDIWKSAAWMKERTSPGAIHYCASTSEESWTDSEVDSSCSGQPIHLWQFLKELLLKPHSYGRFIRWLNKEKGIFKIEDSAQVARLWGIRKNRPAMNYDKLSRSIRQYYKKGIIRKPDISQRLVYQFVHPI
Procedure, shortened: as §1

[6] = target: T5, ETV7 (Homo sapiens, UniProt Q9Y603 1-341)
T5 sequence: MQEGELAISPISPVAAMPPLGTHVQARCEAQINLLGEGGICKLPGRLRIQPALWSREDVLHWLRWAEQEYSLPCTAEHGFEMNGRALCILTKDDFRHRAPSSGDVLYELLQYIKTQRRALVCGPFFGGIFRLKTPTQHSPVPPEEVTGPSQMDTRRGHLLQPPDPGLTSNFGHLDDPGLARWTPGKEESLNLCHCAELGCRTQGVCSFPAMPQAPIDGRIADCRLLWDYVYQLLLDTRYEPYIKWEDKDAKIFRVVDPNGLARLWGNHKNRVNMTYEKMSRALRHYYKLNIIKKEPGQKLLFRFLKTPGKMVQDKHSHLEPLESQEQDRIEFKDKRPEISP
Procedure, shortened: as §1

[7] = target: T6, ELF5 (Homo sapiens, UniProt Q9UKW6-2 1-255)
T6 sequence: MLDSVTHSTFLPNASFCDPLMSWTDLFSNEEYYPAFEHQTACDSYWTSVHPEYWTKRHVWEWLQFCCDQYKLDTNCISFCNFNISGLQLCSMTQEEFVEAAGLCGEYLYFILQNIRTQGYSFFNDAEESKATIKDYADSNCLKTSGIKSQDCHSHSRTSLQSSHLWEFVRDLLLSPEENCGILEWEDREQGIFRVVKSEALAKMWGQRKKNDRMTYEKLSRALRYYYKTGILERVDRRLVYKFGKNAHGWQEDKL
Procedure, shortened: as §1

[8] = target: T7, ETV3 (Homo sapiens, UniProt P41162-2 1-143)
T7 sequence: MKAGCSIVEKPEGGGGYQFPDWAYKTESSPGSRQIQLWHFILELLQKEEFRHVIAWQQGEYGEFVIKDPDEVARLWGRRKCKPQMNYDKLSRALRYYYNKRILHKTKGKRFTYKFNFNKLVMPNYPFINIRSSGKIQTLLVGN
Procedure, shortened: as §1

[9] = target: ETV6 (Homo sapiens, UniProt P41212 1-452)
Procedure, shortened: as §1

Chain of ETV6 (P41212 whole entry): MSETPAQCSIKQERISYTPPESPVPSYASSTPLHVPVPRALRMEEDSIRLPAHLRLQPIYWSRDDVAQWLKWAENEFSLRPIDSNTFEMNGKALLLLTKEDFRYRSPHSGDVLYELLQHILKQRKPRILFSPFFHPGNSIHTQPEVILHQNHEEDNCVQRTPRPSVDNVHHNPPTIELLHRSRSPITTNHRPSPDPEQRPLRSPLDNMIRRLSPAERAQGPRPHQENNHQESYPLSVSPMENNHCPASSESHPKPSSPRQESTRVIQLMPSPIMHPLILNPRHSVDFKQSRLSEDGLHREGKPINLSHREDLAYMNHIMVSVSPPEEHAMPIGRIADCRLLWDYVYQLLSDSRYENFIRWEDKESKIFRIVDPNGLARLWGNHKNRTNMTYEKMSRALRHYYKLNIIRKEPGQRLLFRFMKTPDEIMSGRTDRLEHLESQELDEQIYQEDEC
Chain of ETV1 (P50549 whole entry, the tested form may be a part): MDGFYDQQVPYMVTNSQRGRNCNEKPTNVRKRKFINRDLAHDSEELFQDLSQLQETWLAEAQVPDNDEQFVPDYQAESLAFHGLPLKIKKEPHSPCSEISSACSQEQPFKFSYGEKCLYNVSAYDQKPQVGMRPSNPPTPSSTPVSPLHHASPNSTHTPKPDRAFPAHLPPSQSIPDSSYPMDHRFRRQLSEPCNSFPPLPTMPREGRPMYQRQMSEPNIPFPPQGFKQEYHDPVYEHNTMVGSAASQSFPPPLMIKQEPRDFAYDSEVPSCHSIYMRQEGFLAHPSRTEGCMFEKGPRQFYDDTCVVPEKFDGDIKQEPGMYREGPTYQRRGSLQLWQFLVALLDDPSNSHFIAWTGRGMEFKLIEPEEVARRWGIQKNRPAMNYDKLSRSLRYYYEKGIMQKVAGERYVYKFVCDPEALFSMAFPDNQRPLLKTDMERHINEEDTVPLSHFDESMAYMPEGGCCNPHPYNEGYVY

**Q.** For TTCAAC, which binding signal [1] is on record?
**A.** 1.35 fold enrichment (6-mer frequency, TF over GST control)

**Q.** What about the binding signal [2] of the same sequence?
**A.** 1.31 fold enrichment (6-mer frequency, TF over GST control)

**Q.** What about the binding signal [3] of the same sequence?
**A.** 1.16 fold enrichment (6-mer frequency, TF over GST control)

**Q.** And the binding signal [4]?
**A.** 1.29 fold enrichment (6-mer frequency, TF over GST control)

**Q.** What about the binding signal [5] of the same sequence?
**A.** 1.28 fold enrichment (6-mer frequency, TF over GST control)

**Q.** What about the binding signal [6] of the same sequence?
**A.** 1.19 fold enrichment (6-mer frequency, TF over GST control)

**Q.** And the binding signal [7]?
**A.** 1.27 fold enrichment (6-mer frequency, TF over GST control)

**Q.** And the binding signal [8]?
**A.** 1.32 fold enrichment (6-mer frequency, TF over GST control)

**Q.** And the binding signal [9]?
**A.** 1.19 fold enrichment (6-mer frequency, TF over GST control)

Reference: publication PMC7862700, “An all-to-all approach to the identification of sequence-specific readers for epigenetic DNA modifications on cytosine”
